Results published in the supplement of paper PMC10849652.
The full data set covers some 8,800 targets. This sample favours those with a hit. About 0.5% of all pairs of compound and target were hits.

Key:
Assay in all cases: log2 fold change, soluble protein after heating vs DMSO (PISA); higher = thermal stabilisation; K562 lysate, 10 uM; active = over 0.2 and 3.5 SD of the protein, either way, in both replicates (recomputed)
ibrutinib = compound: C=CC(=O)N1CCC[C@@H](n2nc(-c3ccc(Oc4ccccc4)cc3)c3c(N)ncnc32)C1 [ibrutinib]
Summary of the method: (§1)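 Values give the log-two fold change in thermal stability against solvent controls, from duplicates. Crude K562 extract at 1 mg/mL protein, made by dounce homogenisation in PBS pH 7.4 with 1 mM MgCl2, was treated with 10 μM compound for 30 min. After 3 min heating across 48°C-58°C, aliquots were pooled, adjusted to 0.5% NP-40 at 4°C and centrifuged at 21,000xg for 90 min. The supernatant was measured by TMTpro 16plex LC-MS/MS with channel sums equalised.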

[1] = compound: CC(=O)c1cnc2ccc(-c3cc(Cl)c(O)c(Cl)c3)nc2c1N[C@H]1CC[C@H](CN(C)C)CC1
Summary of the method: as §1

ralimetinib = compound: CC(C)(C)Cn1c(N)nc2ccc(-c3[nH]c(C(C)(C)C)nc3-c3ccc(F)cc3)nc21 [ralimetinib]
Summary of the method: as §1

[2] = compound: CC(C)(O)CC(=O)NCCn1ccc2ncnc(Nc3ccc(Oc4cccc(C(F)(F)F)c4)c(Cl)c3)c21
Summary of the method: as §1

[3] = compound: CC(C)C1=C2N=C(C=C(N2N=C1)NCC3=CC=CC=C3)NCCCCCCN
Summary of the method: as §1

[4] = compound: CC1=C(C(CC(=O)N1)C2=CC=C(C=C2)C(F)(F)F)C(=O)NC3=C(C=C4C(=C3)C=NN4)F
Summary of the method: as §1

[5] = compound: CC1=C(C2=C(C=C1)C(=O)C3=CC=CC=C3N2CCCN)C
Summary of the method: as §1

[6] = compound: CC1=C(C=C(C=C1)NC(=O)C2=CC(=CC=C2)C(C)(C)C#N)NC3=CC4=C(C=C3)N=CN(C4=O)C
Summary of the method: as §1

[7] = compound: CC1=C(C=C(C=C1)NC(=O)C2=CC(=CC=C2)N(C)C)NC(=O)C3=CC=C(C=C3)O
Summary of the method: as §1

[8] = compound: CC1=CC=C(C=C1)SC2=C3C=C(SC3=CN=C2)C(=O)N
Summary of the method: as §1

vemurafenib = compound: CCCS(=O)(=O)Nc1ccc(F)c(C(=O)c2c[nH]c3ncc(-c4ccc(Cl)cc4)cc23)c1F [vemurafenib]
Summary of the method: as §1

[9] = compound: CCCS(=O)(=O)Nc1ccc(F)c(C(=O)c2c[nH]c3ncc(Cl)cc23)c1F
Summary of the method: as §1

barasertib = compound: CCN(CCCOc1ccc2c(Nc3cc(CC(=O)Nc4cccc(F)c4)[nH]n3)ncnc2c1)CCOP(=O)(O)O [barasertib]
Summary of the method: as §1

[10] = compound: CC[C@@H]1C(=O)N(C)c2cnc(Nc3ccc(C(=O)NC4CCN(C)CC4)cc3OC)nc2N1C1CCCC1
Summary of the method: as §1

volasertib = compound: CC[C@@H]1C(=O)N(C)c2cnc(Nc3ccc(C(=O)N[C@H]4CC[C@H](N5CCN(CC6CC6)CC5)CC4)cc3OC)nc2N1C(C)C [volasertib]
Summary of the method: as §1

[11] = compound: CCn1c(C(=O)N(C2CC2)C2CC2)cc2c3c(ncn3C)c(Nc3cc(C)n(C)n3)nc21
Summary of the method: as §1

[12] = compound: CCn1cc(-c2ccnc3[nH]c(-c4cccc(CN(C)C)c4)cc23)c(-c2ccc(NC(=O)N(C)C)cc2)n1
Summary of the method: as §1

[13] = compound: CN1CCC(CNc2ccc3ncc(-c4cccc(OC(F)(F)F)c4)n3n2)CC1
Summary of the method: as §1

saracatinib = compound: CN1CCN(CCOc2cc(OC3CCOCC3)c3c(Nc4c(Cl)ccc5c4OCO5)ncnc3c2)CC1 [saracatinib]
Summary of the method: as §1

sotrastaurin = compound: CN1CCN(c2nc(C3=C(c4c[nH]c5ccccc45)C(=O)NC3=O)c3ccccc3n2)CC1 [sotrastaurin]
Summary of the method: as §1

Measured: log2 fold change

MAP1S (UniProt Q66K74)
Chain of UniProt Q66K74 (Q66K74 whole entry, looked up): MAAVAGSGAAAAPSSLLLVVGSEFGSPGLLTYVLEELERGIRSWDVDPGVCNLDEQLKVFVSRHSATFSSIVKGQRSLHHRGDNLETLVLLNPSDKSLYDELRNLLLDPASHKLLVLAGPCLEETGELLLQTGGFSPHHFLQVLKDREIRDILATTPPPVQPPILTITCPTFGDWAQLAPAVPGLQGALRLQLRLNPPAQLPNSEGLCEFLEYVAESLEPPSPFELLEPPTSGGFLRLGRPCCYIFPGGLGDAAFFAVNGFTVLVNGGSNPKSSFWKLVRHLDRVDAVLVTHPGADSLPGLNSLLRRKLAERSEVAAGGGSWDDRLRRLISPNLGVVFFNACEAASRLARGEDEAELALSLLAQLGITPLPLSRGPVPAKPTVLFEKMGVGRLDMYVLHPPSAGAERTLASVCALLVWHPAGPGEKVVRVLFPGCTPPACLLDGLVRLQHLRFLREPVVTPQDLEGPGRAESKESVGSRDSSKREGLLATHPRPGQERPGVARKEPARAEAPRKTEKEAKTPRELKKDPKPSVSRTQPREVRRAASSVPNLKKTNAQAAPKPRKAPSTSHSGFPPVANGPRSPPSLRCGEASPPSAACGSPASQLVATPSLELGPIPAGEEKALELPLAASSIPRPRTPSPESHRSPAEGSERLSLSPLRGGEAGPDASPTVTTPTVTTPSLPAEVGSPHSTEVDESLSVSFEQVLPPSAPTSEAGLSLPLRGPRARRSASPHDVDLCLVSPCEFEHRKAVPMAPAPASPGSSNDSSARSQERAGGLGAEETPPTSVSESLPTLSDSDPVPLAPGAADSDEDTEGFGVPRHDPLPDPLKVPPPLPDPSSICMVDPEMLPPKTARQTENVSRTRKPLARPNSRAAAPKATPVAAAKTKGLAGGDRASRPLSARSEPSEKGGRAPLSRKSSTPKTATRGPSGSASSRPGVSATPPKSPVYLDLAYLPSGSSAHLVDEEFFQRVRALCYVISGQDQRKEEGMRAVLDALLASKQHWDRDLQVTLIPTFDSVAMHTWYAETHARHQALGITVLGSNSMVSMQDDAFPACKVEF
inactive: ibrutinib -0.008 | [1] -0.026 | ralimetinib 0.004 | [2] -0.041 | [3] -0.005 | [4] 0.011 | [5] -0.021 | [6] 0 | [7] 0.025 | [8] 0.006 | vemurafenib -0.004 | [9] 0.041 | barasertib 0.002 | [10] -0.035 | volasertib -0.024 | [11] -0.01 | [12] -0.056 | [13] -0.022 | saracatinib 0.038 | sotrastaurin 0.037

LAMP1 (UniProt P11279)
active: [12] -0.508
inactive: ibrutinib 0.034 | [1] -0.031 | ralimetinib -0.003 | [2] -0.11 | [3] 0.008 | [4] 0.01 | [5] 0.003 | [6] 0.022 | [7] -0.04 | [8] -0.032 | vemurafenib -0.009 | [9] 0.02 | barasertib 0.001 | [10] 0.059 | volasertib 0.056 | [11] -0.097 | [13] 0.24 | saracatinib 0.018 | sotrastaurin 0.022

KSR1 (UniProt Q8IVT5)
inactive: ibrutinib 0.021 | [1] -0.103 | ralimetinib 0.054 | [2] 0.021 | [3] -0.025 | [4] -0.011 | [5] -0.032 | [6] 0.007 | [7] 0.019 | [8] -0.074 | vemurafenib 0.021 | [9] 0.049 | barasertib -0.022 | [10] -0.009 | volasertib 0.016 | [11] 0.009 | [12] 0.187 | [13] -0.056 | saracatinib -0.003 | sotrastaurin -0.065

KIF15 (UniProt Q9NS87)
inactive: ibrutinib -0.017 | [1] 0.006 | ralimetinib 0.008 | [2] -0.022 | [3] 0.01 | [4] 0.022 | [5] -0.027 | [6] 0.02 | [7] 0.036 | [8] -0.015 | vemurafenib -0.01 | [9] 0.045 | barasertib 0.016 | [10] -0.018 | volasertib -0.053 | [11] 0.036 | [12] 0.006 | [13] -0.036 | saracatinib 0.019 | sotrastaurin 0

KPNA2 (UniProt P52292)
inactive: ibrutinib -0.044 | [1] -0.011 | ralimetinib -0.001 | [2] -0.023 | [3] 0.009 | [4] -0.01 | [5] -0.027 | [6] -0.032 | [7] 0.051 | [8] 0.041 | vemurafenib 0.001 | [9] 0 | barasertib 0.05 | [10] -0.037 | volasertib -0.051 | [11] 0.004 | [12] -0.033 | [13] -0.041 | saracatinib 0.005 | sotrastaurin 0.038

KIF14 (UniProt Q15058)
Chain of UniProt Q15058 (Q15058 whole entry, looked up): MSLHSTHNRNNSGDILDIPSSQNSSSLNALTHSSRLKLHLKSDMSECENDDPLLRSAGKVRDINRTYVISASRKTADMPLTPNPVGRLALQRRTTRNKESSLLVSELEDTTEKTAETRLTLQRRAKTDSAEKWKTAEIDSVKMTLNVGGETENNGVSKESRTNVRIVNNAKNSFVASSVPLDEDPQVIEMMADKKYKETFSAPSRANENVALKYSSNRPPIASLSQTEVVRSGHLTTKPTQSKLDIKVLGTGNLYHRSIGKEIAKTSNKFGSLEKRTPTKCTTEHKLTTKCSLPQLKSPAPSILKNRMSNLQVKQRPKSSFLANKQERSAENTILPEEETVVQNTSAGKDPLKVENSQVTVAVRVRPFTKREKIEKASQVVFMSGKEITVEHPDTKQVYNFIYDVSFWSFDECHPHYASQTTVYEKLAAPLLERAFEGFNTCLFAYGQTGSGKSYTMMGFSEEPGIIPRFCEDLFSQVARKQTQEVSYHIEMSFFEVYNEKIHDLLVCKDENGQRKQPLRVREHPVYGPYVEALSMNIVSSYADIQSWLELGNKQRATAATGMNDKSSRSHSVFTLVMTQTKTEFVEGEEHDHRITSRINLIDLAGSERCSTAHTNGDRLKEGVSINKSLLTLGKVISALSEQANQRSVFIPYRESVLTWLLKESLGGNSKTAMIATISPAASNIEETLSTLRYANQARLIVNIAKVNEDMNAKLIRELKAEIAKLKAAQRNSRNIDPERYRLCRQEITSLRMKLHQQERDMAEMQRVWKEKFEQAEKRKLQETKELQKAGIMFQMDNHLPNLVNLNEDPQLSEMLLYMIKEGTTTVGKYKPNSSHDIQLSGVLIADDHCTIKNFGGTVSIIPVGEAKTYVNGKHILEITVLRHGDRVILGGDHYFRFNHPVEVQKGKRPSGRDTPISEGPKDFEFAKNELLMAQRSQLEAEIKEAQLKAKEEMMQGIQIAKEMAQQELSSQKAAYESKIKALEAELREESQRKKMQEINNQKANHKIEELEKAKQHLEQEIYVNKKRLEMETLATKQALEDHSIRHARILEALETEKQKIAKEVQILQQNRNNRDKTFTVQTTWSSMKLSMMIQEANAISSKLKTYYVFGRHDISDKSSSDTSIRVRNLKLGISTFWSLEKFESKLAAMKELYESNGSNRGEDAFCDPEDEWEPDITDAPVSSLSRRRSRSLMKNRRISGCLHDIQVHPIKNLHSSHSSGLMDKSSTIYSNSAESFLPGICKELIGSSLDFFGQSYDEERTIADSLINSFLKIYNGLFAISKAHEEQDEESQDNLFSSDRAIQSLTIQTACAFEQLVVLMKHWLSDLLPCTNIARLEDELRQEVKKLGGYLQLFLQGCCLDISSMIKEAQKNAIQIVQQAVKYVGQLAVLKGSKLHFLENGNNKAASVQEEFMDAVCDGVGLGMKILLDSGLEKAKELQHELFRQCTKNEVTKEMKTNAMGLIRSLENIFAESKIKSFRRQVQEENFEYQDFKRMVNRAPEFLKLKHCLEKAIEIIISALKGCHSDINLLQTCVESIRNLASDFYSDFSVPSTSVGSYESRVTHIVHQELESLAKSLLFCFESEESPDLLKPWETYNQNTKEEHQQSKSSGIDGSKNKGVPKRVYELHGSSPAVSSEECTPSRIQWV
inactive: ibrutinib 0.086 | [1] 0.024 | ralimetinib 0.002 | [2] 0.003 | [3] 0.017 | [4] 0.002 | [5] -0.011 | [6] 0.007 | [7] 0.041 | [8] -0.012 | vemurafenib 0.027 | [9] 0.021 | barasertib 0.143 | [10] 0.052 | volasertib -0.071 | [11] -0.005 | [12] -0.046 | [13] 0.05 | saracatinib 0.016 | sotrastaurin 0.01

LYN (UniProt P07948)
Chain of UniProt P07948 (P07948 whole entry, looked up): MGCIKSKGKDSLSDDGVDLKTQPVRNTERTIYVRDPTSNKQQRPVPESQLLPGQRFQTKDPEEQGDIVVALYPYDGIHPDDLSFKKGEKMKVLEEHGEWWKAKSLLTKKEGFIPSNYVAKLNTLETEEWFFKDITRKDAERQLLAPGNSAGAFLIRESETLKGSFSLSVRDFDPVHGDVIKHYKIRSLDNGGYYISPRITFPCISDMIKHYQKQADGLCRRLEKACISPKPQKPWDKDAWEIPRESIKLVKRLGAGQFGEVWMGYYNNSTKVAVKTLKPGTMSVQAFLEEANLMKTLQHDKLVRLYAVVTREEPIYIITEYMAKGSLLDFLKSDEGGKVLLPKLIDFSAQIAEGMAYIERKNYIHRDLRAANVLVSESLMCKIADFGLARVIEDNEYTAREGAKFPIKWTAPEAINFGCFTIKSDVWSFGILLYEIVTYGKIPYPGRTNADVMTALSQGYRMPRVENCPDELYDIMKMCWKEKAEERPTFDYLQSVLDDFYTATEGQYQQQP
inactive: [1] 0.141 | ralimetinib -0.068 | [2] 0.068 | [3] 0 | [4] 0.003 | [5] -0.043 | [6] 0.479 | [7] 0.007 | [8] -0.126 | vemurafenib 0.285 | [9] 0.05 | barasertib 0.258 | [10] -0.067 | volasertib -0.134 | [11] 0.004 | [12] -0.012 | [13] 0.233 | saracatinib 0.605 | sotrastaurin -0.045
active: ibrutinib 1.15

LLGL1 (UniProt Q15334)
Chain of UniProt Q15334 (Q15334 whole entry, looked up): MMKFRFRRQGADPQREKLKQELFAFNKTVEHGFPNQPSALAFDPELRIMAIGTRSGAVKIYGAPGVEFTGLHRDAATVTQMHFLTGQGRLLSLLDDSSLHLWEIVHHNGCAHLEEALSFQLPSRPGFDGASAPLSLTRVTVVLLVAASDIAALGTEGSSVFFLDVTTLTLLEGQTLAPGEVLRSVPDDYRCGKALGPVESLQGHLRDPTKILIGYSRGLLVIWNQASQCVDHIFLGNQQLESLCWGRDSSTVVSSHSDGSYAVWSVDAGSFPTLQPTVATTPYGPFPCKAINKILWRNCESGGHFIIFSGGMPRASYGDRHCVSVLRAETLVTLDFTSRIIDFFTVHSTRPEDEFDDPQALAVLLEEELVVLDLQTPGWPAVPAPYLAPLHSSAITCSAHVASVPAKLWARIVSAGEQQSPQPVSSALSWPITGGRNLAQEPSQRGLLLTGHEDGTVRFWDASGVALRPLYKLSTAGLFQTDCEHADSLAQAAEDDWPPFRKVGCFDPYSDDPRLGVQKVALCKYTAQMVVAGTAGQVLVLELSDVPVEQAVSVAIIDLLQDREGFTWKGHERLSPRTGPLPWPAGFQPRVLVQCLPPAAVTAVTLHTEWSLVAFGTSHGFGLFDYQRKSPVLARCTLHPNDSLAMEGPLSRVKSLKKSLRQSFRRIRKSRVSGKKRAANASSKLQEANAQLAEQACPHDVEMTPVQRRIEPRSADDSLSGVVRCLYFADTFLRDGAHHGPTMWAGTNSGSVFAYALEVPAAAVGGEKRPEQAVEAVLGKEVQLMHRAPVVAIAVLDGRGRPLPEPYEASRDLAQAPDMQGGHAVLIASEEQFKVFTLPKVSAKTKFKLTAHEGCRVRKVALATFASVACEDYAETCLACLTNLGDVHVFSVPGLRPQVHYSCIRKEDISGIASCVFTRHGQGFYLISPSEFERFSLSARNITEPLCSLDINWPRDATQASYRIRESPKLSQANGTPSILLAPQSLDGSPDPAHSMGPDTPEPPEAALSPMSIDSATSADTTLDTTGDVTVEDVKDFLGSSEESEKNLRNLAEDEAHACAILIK
inactive: ibrutinib 0.007 | [1] 0.091 | ralimetinib 0.071 | [2] 0.015 | [3] -0.141 | [4] 0.033 | [5] -0.058 | [6] 0.019 | [7] 0.174 | [8] -0.011 | vemurafenib 0.06 | [9] -0.052 | barasertib -0.014 | [10] -0.057 | volasertib 0.02 | [11] -0.038 | [12] 0.033 | [13] -0.008 | saracatinib -0.097 | sotrastaurin 0.168

LAGE3 (UniProt Q14657)
inactive: ibrutinib 0.047 | [1] 0.002 | ralimetinib 0.012 | [2] 0 | [3] -0.004 | [4] -0.147 | [5] -0.098 | [6] -0.002 | [7] 0.031 | [8] 0.046 | vemurafenib 0.016 | [9] 0.004 | barasertib 0.128 | [10] -0.032 | volasertib 0.005 | [11] 0.058 | [12] -0.024 | [13] -0.003 | saracatinib 0.019 | sotrastaurin -0.024

MRPL10 isoform 2 (UniProt Q7Z7H8)
inactive: ibrutinib -0.062 | [1] -0.013 | ralimetinib 0.047 | [2] -0.019 | [3] -0.04 | [4] -0.029 | [5] -0.005 | [6] 0.025 | [7] 0.053 | [8] 0.042 | vemurafenib 0.027 | [9] 0.033 | barasertib 0.132 | [10] 0.03 | volasertib -0.037 | [11] -0.063 | [12] 0.075 | [13] -0.032 | saracatinib -0.005 | sotrastaurin 0.068

MIF (UniProt P14174)
inactive: ibrutinib 0.101 | [1] -0.057 | ralimetinib -0.002 | [2] 0.01 | [3] 0.003 | [4] -0.095 | [5] 0.009 | [6] -0.004 | [7] -0.019 | [8] 0.049 | vemurafenib 0.025 | [9] -0.047 | barasertib -0.02 | [10] 0 | volasertib -0.025 | [11] 0.021 | [12] -0.274 | [13] 0.084 | saracatinib 0.002 | sotrastaurin 0.002

MLH1 (UniProt P40692)
Chain of UniProt P40692 (P40692 whole entry, looked up): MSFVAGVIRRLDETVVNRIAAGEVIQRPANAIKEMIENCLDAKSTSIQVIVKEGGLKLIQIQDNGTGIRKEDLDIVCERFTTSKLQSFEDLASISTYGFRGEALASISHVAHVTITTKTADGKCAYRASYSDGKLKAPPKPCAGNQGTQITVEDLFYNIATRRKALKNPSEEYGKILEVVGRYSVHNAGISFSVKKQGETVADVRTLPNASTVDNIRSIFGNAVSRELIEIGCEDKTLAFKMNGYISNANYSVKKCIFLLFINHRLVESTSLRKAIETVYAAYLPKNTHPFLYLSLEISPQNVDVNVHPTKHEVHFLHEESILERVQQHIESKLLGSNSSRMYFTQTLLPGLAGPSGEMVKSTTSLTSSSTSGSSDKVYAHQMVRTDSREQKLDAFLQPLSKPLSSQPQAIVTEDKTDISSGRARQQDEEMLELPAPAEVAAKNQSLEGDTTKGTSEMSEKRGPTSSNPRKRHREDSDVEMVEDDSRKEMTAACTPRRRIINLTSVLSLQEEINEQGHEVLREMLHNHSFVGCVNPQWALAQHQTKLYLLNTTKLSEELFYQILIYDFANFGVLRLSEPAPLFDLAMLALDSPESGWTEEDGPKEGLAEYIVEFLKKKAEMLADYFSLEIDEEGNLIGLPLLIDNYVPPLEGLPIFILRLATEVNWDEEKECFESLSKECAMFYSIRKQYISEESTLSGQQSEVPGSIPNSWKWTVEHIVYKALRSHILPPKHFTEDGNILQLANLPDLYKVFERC
inactive: ibrutinib 0.01 | [1] -0.009 | ralimetinib 0.02 | [2] -0.035 | [3] -0.018 | [4] 0.017 | [5] -0.055 | [6] 0.014 | [7] -0.006 | [8] 0.03 | vemurafenib 0.042 | [9] -0.039 | barasertib 0.014 | [10] 0.013 | volasertib -0.002 | [11] 0.014 | [12] -0.029 | [13] -0.023 | saracatinib 0.051 | sotrastaurin 0.02

LTN1 isoform 3 (UniProt O94822)
inactive: ibrutinib -0.036 | [1] 0.018 | ralimetinib 0.016 | [2] -0.066 | [3] 0.079 | [4] 0.001 | [5] -0.009 | [6] -0.018 | [7] 0.075 | [8] 0.019 | vemurafenib 0.005 | [9] 0.022 | barasertib 0.034 | [10] -0.06 | volasertib -0.041 | [11] -0.004 | [12] 0.035 | [13] -0.106 | saracatinib 0.04 | sotrastaurin 0.03

LRCH3 (UniProt Q96II8)
inactive: ibrutinib -0.052 | [1] -0.016 | ralimetinib -0.004 | [2] -0.017 | [3] 0.015 | [4] -0.015 | [5] -0.025 | [6] 0.047 | [7] 0.07 | [8] 0.034 | vemurafenib -0.009 | [9] -0.01 | barasertib 0.03 | [10] -0.051 | volasertib -0.058 | [11] -0.022 | [12] 0.022 | [13] -0.031 | saracatinib 0.004 | sotrastaurin -0.047

MIPEP (UniProt Q99797)
inactive: ibrutinib 0.041 | [1] 0.054 | ralimetinib 0.027 | [2] 0.07 | [3] -0.02 | [4] -0.001 | [5] -0.003 | [6] -0.067 | [7] 0.044 | [8] 0.003 | vemurafenib -0.026 | [9] 0.004 | barasertib 0.006 | [10] -0.053 | volasertib -0.029 | [11] 0.029 | [12] -0.05 | [13] -0.015 | saracatinib 0.001 | sotrastaurin -0.042

MFF isoform 2 (UniProt Q9GZY8)
inactive: ibrutinib 0.007 | [1] -0.044 | ralimetinib -0.03 | [2] -0.033 | [3] -0.052 | [4] 0 | [5] 0.004 | [6] 0.032 | [7] 0.022 | [8] -0.024 | vemurafenib 0.019 | [9] 0.027 | barasertib 0.027 | [10] 0.032 | volasertib -0.014 | [11] 0.035 | [13] 0.036 | saracatinib 0.011 | sotrastaurin -0.044
active: [12] -0.234
